In PubChem BioAssay (EPA / NIEHS):
Results filed as inconclusive are left out. Activity calls are given as the source filed them. The calls were made as follows, unless noted: active = hit-call score of the fitted dose curve at least 0.9, where 1 is the maximum; inactive = score below 0.9.

What was measured:
[1] = IUF_NPC2a_radial_glia_migration_72hr: Leibniz Research Institute for Environmental Medicine (IUF) 72-hour Neural Progenitor Cell Migration Assay for Radial Glia Migration (NPC2a) (AID 2284299)
Summary of the method: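 Human fetal cortex (GW 16-19) neural progenitor spheres, 0.3 mm, plated on poly-D-lysine/laminin in N2 differentiation medium with compound from day 0. Radial glia migration distance (um, sphere core edge to migration edge) measured manually in four directions on 72 h brightfield images; well mean used.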

[2] = IUF_NPC2b_neuronal_migration_120hr: Leibniz Research Institute for Environmental Medicine (IUF) 120-hour Neural Progenitor Cell Migration Assay for Neuron Migration (NPC2b) (AID 2284300)
Summary of the method: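 TUBB3-positive neurons are imaged after 120 h of differentiation, and their mean distance from the sphere edge is normalised to radial glia migration. Single 0.3 mm fetal hNPC spheres on poly-D-lysine/laminin received 7 compound concentrations, ≤0.1% DMSO, refreshed at day 3.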

[3] = IUF_NPC3_neuronal_differentiation_120hr: Leibniz Research Institute for Environmental Medicine (IUF) 120-hour Neuronal Differentiation Assay (NPC3) (AID 2284301)
Summary of the method: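 Single 0.3 mm neurospheres from human fetal cortex were plated in differentiation medium containing test compound. Medium was half-replaced on day 3. After 120 h cells were fixed, immunostained and imaged, and neuronal fraction was scored against DMSO control.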

[4] = IUF_NPC4_neurite_length_120hr: Leibniz Research Institute for Environmental Medicine (IUF) 120-hour Neuronal Morphology Assay for Neurite Length (NPC4) (AID 2284302)
Summary of the method: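 Read-out is mean neurite length in µm of TUBB3-positive neurons, skeletonized from high-content fluorescence images after 120 h. Single 0.3 mm primary human neural progenitor spheres differentiated on poly-D-lysine/laminin under continuous compound exposure; DMSO was baseline.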

[5] = IUF_NPC4_neurite_area_120hr: Leibniz Research Institute for Environmental Medicine (IUF) 120-hour Neuronal Morphology Assay for Neurite Area (NPC4) (AID 2284305; active = hit-call score of the fitted dose curve at least 0.9, where 1 is the maximum)
Summary of the method: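 Neurite area is read out as the mean pixel area, excluding nuclei, of skeletonized TUBB3-positive neurons imaged after 120 h. Primary human neural progenitor spheres differentiated on poly-D-lysine/laminin with compound present from day 0. Activity was referenced to DMSO controls.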

[6] = IUF_NPC2-5_cytotoxicity_72hr: Cytotoxicity Assessment at 72 hours in the Leibniz Research Institute for Environmental Medicine (IUF) Neural Progenitor Cell Migration and Differentiation Assay for Cytotoxicity (NPC2-5) (AID 2284306; active = hit-call score of the fitted dose curve at least 0.9, where 1 is the maximum;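 also: LDH release into supernatant measured by resorufin fluorescence marking membrane damage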)
Summary of the method: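 Membrane integrity loss was scored from fluorescence (RFU) of resorufin generated by LDH in culture supernatant, 72 h after dosing. Differentiating human progenitor spheres received seven serial compound concentrations alongside a solvent control.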

[7] = IUF_NPC2-5_cytotoxicity_120hr: Cytotoxicity Assessment at 120 hours in the Leibniz Research Institute for Environmental Medicine (IUF) Neural Progenitor Cell Migration and Differentiation Assay (NPC2-5) (AID 2284307; active = hit-call score of the fitted dose curve at least 0.9, where 1 is the maximum;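 as to AC50: LDH released into supernatant as membrane damage marker via resorufin fluorescence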)
Summary of the method: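 Membrane-integrity loss measured as LDH activity in medium supernatant via resazurin-to-resorufin fluorescence after 120 h exposure. hNPC spheres from GW 16-19 fetal cortex differentiated on poly-D-lysine/laminin, 37C, medium half-refreshed day 3; seven concentrations, DMSO max 0.1%.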

[8] = IUF_NPC2-5_cell_number_120hr: Cell Number Assessment at 120 hours in the Leibniz Research Institute for Environmental Medicine (IUF) Neural Progenitor Cell Migration and Differentiation Assay (NPC2-5) (AID 2284308);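 also: count of Hoechst-stained nuclei in migration zone around plated human neural progenitor spheres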
Summary of the method: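 Counting of all Hoechst-stained nuclei in the migration area at 120 h, versus DMSO control. Primary hNPC spheres differentiated on poly-D-lysine/laminin in N2 medium at 37C, dosed from day 0 (7 concentrations, DMSO ≤0.1%), half-refed day 3.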

[9] = IUF_NPC2-5_viability_120hr: Viability Assessment at 120 hours in the Leibniz Research Institute for Environmental Medicine (IUF) Neural Progenitor Cell Migration and Differentiation Assay (NPC2-5) (AID 2284312)
Summary of the method: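 Alamar blue resorufin fluorescence read after 5 days of differentiation, with compound present from day 0 and replenished at day 3. Primary hNPC spheres on laminin-coated plates, 37C; seven concentrations plus solvent control, fitted against DMSO.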

[10] = TAMU_PeakParms_SingleDonor1434_Asystole: Texas A&M University (TAMU) 1.5-hr Human Induced Pluripotent Stem Cell (iPSC)-derived Cardiomyocytes Calcium (Ca+2) Flux Assay for Cardiotoxicity: Asystole (quiescence of beating) (AID 2284328; active = hit-call score of the fitted dose curve at least 0.9, where 1 is the maximum)
Summary of the method: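 Average Ca2+-flux peak frequency (beats/s) was recorded in single-donor iPSC-derived cardiomyocytes after 90 min exposure (0.2–100 uM final, 0.5% DMSO). Asystole POD set as EC95 against DMSO, no preprocessing.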

[11] = IUF_NPC1_cytotoxicity_72hr: Cytotoxicity Assessment at 72 hours in the Leibniz Research Institute for Environmental Medicine (IUF) Neural Progenitor Cell Proliferation Assay (NPC1) (AID 2284332; active = hit-call score of the fitted dose curve at least 0.9, where 1 is the maximum;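 also: rising LDH signal means more cytotoxicity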)
Summary of the method: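 Single human fetal cortex neural progenitor spheres (GW 16-19, 0.25-0.35 mm) in EGF/FGF proliferation medium were exposed to compound for 72 h at 37C without renewal. Medium LDH release was read as resorufin fluorescence and fitted as gain-of-signal.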

[12] = IUF_NPC5_oligodendrocyte_differentiation_120hr: Leibniz Research Institute for Environmental Medicine (IUF) 120-hour Oligodendrocyte Differentiation Assay (NPC5) (AID 2284304; active = hit-call score of the fitted dose curve at least 0.9, where 1 is the maximum;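 also: primary human fetal neural progenitor spheres plated to migrate and differentiate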)
Summary of the method: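 Oligodendrocyte differentiation scored as O4-positive cells, found by CNN image analysis, as percent of Hoechst-stained nuclei in the migration area. Scoring followed 5 days of exposure of plated hNPC neurospheres differentiating in DMEM/F12 N2 medium at 37C, with compound refreshed at day 3.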

[13] = VALA_TUBHUV_Antagonist_CellCount: Viability Assessment in the VALA Sciences human Umbilical Vein Endothelial Tubule Formation (TUBHUV) Antagonism Assay (AID 2284310; active = hit-call score of the fitted dose curve at least 0.9, where 1 is the maximum)
Summary of the method: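 HUVEC co-cultured with HDF (1:3) 3 days in 10 ng/ml VEGF, then 3 days with compounds in VEGF medium. Fixed, nuclear stain and CD31 immunofluorescence, imaged; cell counts fitted versus 0.1% DMSO, loss of signal read as lower viability.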

[14] = VALA_MIGHUV2_WoundArea: VALA Sciences human Umbilical Vein Endothelial Cell Migration (MIGHUV) Assay, Area of Scratch Wound after Recovery (AID 2284316; active = hit-call score of the fitted dose curve at least 0.9, where 1 is the maximum)
Summary of the method: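 HUVEC seeded at 9000 cells/well, scratched after 24 h; test chemical added within 30 min, 6-point concentration response in triplicate (0.1% DMSO vehicle). After 24 h wound recovery, cells fixed and Hoechst-stained nuclei in wound area imaged; Cytochalasin D reference control.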

[15] = VALA_MIGHUV1_ScratchOnly_CellCount: Viability Assessment in the VALA Sciences human Umbilical Vein Endothelial Cell Migration (MIGHUV) Assay, Scratch Wound Inhibited Recovery (AID 2284327; active = hit-call score of the fitted dose curve at least 0.9, where 1 is the maximum)
Summary of the method: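 HUVEC scratched after 24 h culture, chemical added within 30 min at 6 concentrations in triplicate (0.1% DMSO vehicle). After 24 h recovery, fixed cells were counted by Hoechst nuclear imaging in the wound area.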

[16] = VALA_MIGHUV1_ScratchOnly_WoundArea: VALA Sciences human Umbilical Vein Endothelial Cell Migration (MIGHUV) Assay, Area of Scratch Wound Inhibited Recovery (AID 2284336; active = hit-call score of the fitted dose curve at least 0.9, where 1 is the maximum)
Summary of the method: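 HUVEC monolayers (9000 cells/well) were scratched after 24 h, dosed within 30 min (six concentrations, triplicate, 0.1% DMSO), allowed 24 h recovery, then fixed. Hoechst-stained nuclei in the wound imaged; cytochalasin D as reference.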

[17] = tested on: IYD (gene 389434); test: CCTE_GLTED_hIYD: CCTE's human Iodotyrosine Deiodinase (xIYD) Inhibition Assay, Great Lakes Toxicology and Ecology Division (GLTED) Lab (AID 2284317; active = hit-call score of the fitted dose curve at least 0.9, where 1 is the maximum;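 also: cell-free human IYD enzyme made in baculovirus insect cells; iodide freed from monoiodotyrosine measured by cerium arsenite color change at 420 nm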)
Summary of the method: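 Human IYD expressed in a baculovirus-insect cell system was incubated 3 h with monoiodotyrosine and test chemical. Released iodide, separated on Dowex columns, was quantified by the Sandell-Kolthoff reaction at 420 nm; plates were normalized to MNT and DMSO/NaOH controls.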

[18] = CCTE_Deisenroth_5AR_NBTE_donor: CCTE's 5alpha-reductase NanoBRET Target Engagement Assay […], Deisenroth Lab (AID 2284319); conditions: actives raise or lower the signal
Summary of the method: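 In this secondary endpoint, donor luminescence from SRD5A2-NanoLuc in transfected HEK293T flags artifacts. Test chemical (10 nM - 29.9 uM) is present five hours, tracer the last two; mock-tracer wells run plate-matched; data fitted bidirectionally against DMSO.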

[19] = CCTE_Deisenroth_5AR_NBTE_acceptor: CCTE's 5alpha-reductase NanoBRET Target Engagement Assay - Autofluorescence Screen, Deisenroth Lab (AID 2284321); conditions: actives raise or lower the signal;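 also: compound fluorescence in the acceptor channel under 460 nm excitation flags autofluorescence artifacts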
Summary of the method: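 Acceptor-channel fluorescence flags artifacts, with excitation fixed at 460 nm. Nominal 100 uM chemical samples were read in triplicate runs, and signal changes were fitted in both directions relative to DMSO.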

[20] = tested on: SRD5A2 (gene 6716); test: CCTE_Deisenroth_5AR_NBTE_ratio: CCTE's 5alpha-reductase NanoBRET Target Engagement Assay - Ratio, Deisenroth Lab (AID 2284322); conditions: actives raise or lower the signal
Summary of the method: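 Reverse-transfect HEK293T with pNLF1-C-SRD5A2, express 20 h. Pre-incubate cells with chemical 3 h (8-point series, 10 nM - 29.9 uM, duplicate). Add testosterone tracer, 2 h more. Add substrate/inhibitor, read donor and acceptor emission.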

Measured: AC50

CNC(=O)Oc1cccc2ccccc12
active: [4] 10 µM | [5] 10 µM
inactive: [1] | [2] | [3] | [6] | [7] | [8] | [9] | [10] | [11]

CO/N=C(/C1=NOCCO1)c1ccccc1Oc1ncnc(Oc2ccccc2Cl)c1F
inactive: [1] | [2] | [3] | [4] | [12] | [5] | [6] | [7] | [8] | [9]

CCSC(=O)N1CCCCCC1
inactive: [2] | [3] | [12] | [6] | [7] | [8] | [9] | [11]
active: [1] 8.49 µM | [4] 0.143 µM

COCc1cnc(C2=NC(C)(C(C)C)C(=O)N2)c(C(=O)O)c1 (stereo not given)
inactive: [13] | [14] | [15] | [16]

CC(C)Oc1cccc(NC(=O)c2ccccc2C(F)(F)F)c1
inactive: [17]

CS(=O)(=O)c1ccc(C(=O)C2C(=O)CCCC2=O)c([N+](=O)[O-])c1
inactive: [1] | [2] | [3] | [6] | [7] | [8] | [9]
active: [4] 0.203 µM

Cc1ccc(N=CN(C)C=Nc2ccc(C)cc2C)c(C)c1
inactive: [18] | [19] | [20]

C=C(C)CN(CC)c1c([N+](=O)[O-])cc(C(F)(F)F)cc1[N+](=O)[O-]
inactive: [1] | [2] | [3] | [4] | [12] | [5] | [7] | [8] | [9] | [11]

CCCCC(C#N)(Cn1cncn1)c1ccc(Cl)cc1 (stereo not given)
inactive: [10]

OC(c1ccc(Cl)cc1)(c1ccc(Cl)cc1)C(Cl)(Cl)Cl
active: [17] 100 µM

O=C(Nc1ccccc1-c1ccc(Cl)cc1)c1cccnc1Cl
inactive: [1] | [2] | [3] | [4] | [12] | [5] | [6] | [7] | [8] | [9] | [11]

CCN(CC)C(=O)C(C)Oc1cccc2ccccc12 (stereo not given)
inactive: [17]

CC(C)(C)C(=O)C(Oc1ccc(Cl)cc1)n1cncn1 (stereo not given)
inactive: [1] | [2] | [3] | [4] | [12] | [6] | [7] | [8] | [9] | [11]

O=C1C2CC=CCC2C(=O)N1SC(Cl)(Cl)Cl (stereo not given)
inactive: [18] | [19] | [20] | [10]

Cc1c(COC(=O)[C@@H]2[C@H](/C=C(\Cl)C(F)(F)F)C2(C)C)cccc1-c1ccccc1
active: [12] 1.25 µM
inactive: [1] | [2] | [3] | [4] | [5] | [6] | [7] | [8] | [9] | [11]

CCNC(=O)NC(=O)C(C#N)=NOC
inactive: [1] | [2] | [4] | [12] | [5] | [6] | [7] | [8] | [9] | [11]
active: [3] 0.318 µM

CC1(C)C(C=C(Cl)Cl)C1C(=O)OC(C#N)c1cccc(Oc2ccccc2)c1 (stereo not given)
inactive: [1] | [2] | [3] | [4] | [12] | [5] | [6] | [7] | [8] | [9] | [11]

COP(=S)(OC)SCn1nnc2ccccc2c1=O
not listed: [10] | [13] | [14] | [15] | [16] | [17]
inactive: all other assays above

COC(=O)N(C(=O)N1CO[C@@]2(C(=O)OC)Cc3cc(Cl)ccc3C2=N1)c1ccc(OC(F)(F)F)cc1
active: [12] 1.99 µM
inactive: [1] | [2] | [3] | [4] | [6] | [7] | [8] | [9] | [11]

CCC(C)n1c(=O)[nH]c(C)c(Br)c1=O (stereo not given)
inactive: [17]

CN/C(=N\[N+](=O)[O-])NCc1cnc(Cl)s1
active: [4] 10 µM | [5] 10 µM
inactive: [1] | [2] | [3] | [12] | [6] | [7] | [8] | [9] | [11]

CC1(C)CCC(=Cc2ccc(Cl)cc2)C1(O)Cn1cncn1 (stereo not given)
inactive: [18] | [19] | [20]

CS(=O)(=O)c1cc(C(F)(F)F)ccc1C(=O)c1cnoc1C1CC1
inactive: [1] | [2] | [3] | [4] | [12] | [5] | [6] | [7] | [8] | [9] | [11]

CCOP(=O)(OCC)Oc1nc(Cl)c(Cl)cc1Cl
active: [7] 0.169 µM
inactive: [1] | [2] | [3] | [4] | [5] | [6] | [8] | [9] | [11]

CC(C)NC(=O)N1CC(=O)N(c2cc(Cl)cc(Cl)c2)C1=O
inactive: [17]

N#CN=C1SCCN1Cc1ccc(Cl)nc1
inactive: [1] | [2] | [3] | [4] | [12] | [5] | [6] | [7] | [8] | [9] | [11]
